Hit rate of the full screen: of about 330,000 compounds, about 1,700 (0.52%) were called active. This is one part of a sample in which actives are shown more often than they occur. Values without a mark were called inactive. The call rests on the fitted dose curve; in most records, active means well fitted inhibition curve with a large enough effect; inconclusive means small, poorly fitted or top-dose-only effect; inactive means no such curve, though single readings can be large or run the other way.

Results on 24 compounds are retold here after PubChem BioAssay AID485341 (National Center for Advancing Translational Sciences (NCATS), 2010).
Potency means the concentration at half of the fitted maximal effect.

The target of the experiment is Beta-lactamase (Escherichia coli (strain K12)) (UniProt P00811). Kind of experiment: qHTS Inhibitors of AmpC Beta-Lactamase (assay without detergent). Further: nearly all actives have a fitted effect of over 20% in size. The note with it: AmpC nitrocefin hydrolysis, absorbance 480 nm, 0.0001% Triton; series mostly up to 57.1 µM; activity change, negative = inhibition: at the top concentration. The gist of the method: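 20 mM phosphate pH 7.0 + 0.01% (detergent screen) or 0.0001% Triton X-100; 5.3 nM AmpC reagent; cpd preinc 15 min RT; nitrocefin (800 uM stock) to start; A480 q20 s × 4 min; Activity was normalised to no-enzyme and no-compound control wells.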
Chain of Beta-lactamase (Escherichia coli (strain K12)) (P00811 whole entry, looked up): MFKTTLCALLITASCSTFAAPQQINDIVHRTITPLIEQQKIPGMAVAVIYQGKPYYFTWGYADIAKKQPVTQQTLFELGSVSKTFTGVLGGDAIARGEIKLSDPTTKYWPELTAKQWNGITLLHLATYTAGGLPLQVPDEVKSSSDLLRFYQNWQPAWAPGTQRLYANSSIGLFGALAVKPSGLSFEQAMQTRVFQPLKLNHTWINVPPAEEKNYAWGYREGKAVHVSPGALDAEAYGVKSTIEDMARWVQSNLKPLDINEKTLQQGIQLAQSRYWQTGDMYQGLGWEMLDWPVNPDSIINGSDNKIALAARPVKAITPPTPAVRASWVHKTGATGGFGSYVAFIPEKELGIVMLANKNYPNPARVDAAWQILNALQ
For orientation: Quantitative high-throughput screening tests each substance at several concentrations.
In the case of `COc1ccc(CNC(=O)CN2C(=O)NC3(CCCc4sccc43)C2=O)cc1` (centres undefined), the “activity change, negative = inhibition” value was -9.03%.

Turning to `O=C(N[C@@H](Cc1ccccc1)C(=O)OCc1ccccc1)c1nc[nH]c1C(=O)N[C@@H](Cc1ccccc1)C(=O)OCc1ccccc1`, the “activity change, negative = inhibition” value is -12.3%. With `Cc1ccc(N2C(=O)C(CC(=O)Nc3cccc(F)c3)N(CCc3ccncc3)C2=O)cc1` (centres undefined), the “activity change, negative = inhibition” value was 52.9%. With `O=C(Cn1cc2c(n1)CCCCC2)NCCN1CCOCC1`, the “activity change, negative = inhibition” value was -5.23%. On the same count and under the same terms, as for `COCCOC(=O)c1[nH]c2c(c1C)C(=O)CC(c1ccc(OC)cc1)C2` (centres undefined), the figure is 19.4%. For `Nc1cc(N2CCCCCC2)c2nonc2c1[N+](=O)[O-]`, the “activity change, negative = inhibition” value is -9.46%. On to `CN(C)/C=N/c1cc(=O)n(C)c(=O)n1CC1CC1`, for which the “activity change, negative = inhibition” value was -10%. Take `O=C(CNC1CCCCC1)NCC1(c2ccccc2)CCCC1`: the “activity change, negative = inhibition” value was -22.1%. Still for that read-out and setting: as for `O=C(CSc1ccccc1)Nc1cccc(S(=O)(=O)N2CCCCC2)c1`, the figure is -26.9%. Still for that read-out and setting: the value for `O=C(NCc1ccc(Cl)cc1)C1CCN(S(=O)(=O)c2cccs2)CC1` was -18.9%. For `COCCn1c(CN2CCC(Cc3ccccc3)CC2)nc2c1c(=O)n(C)c(=O)n2C`, the “activity change, negative = inhibition” value was 0.0682%. The same measure, in the same setting: the value for `N/C(=N\S(=O)(=O)c1ccc(Cl)cc1)N1CCOCC1` was 5.56%.

As to `Cc1cc2ccccc2n1CCNC(=O)COc1ccc2ccccc2c1`, the Potency was 10 µM (active). Turning to `COc1cccc(Cn2cc(/C=N/NC(=O)c3cc(O)cc(O)c3)c3ccccc32)c1`, the Potency is 7.94 µM (active). `CCc1ccc(C(=O)NN=C2CCCCCC2)s1`: the “activity change, negative = inhibition” value is -20.7%. With `COC(=O)[C@@H]1CC(O)CN1C(=O)C12CC3CC(CC(C3)C1)C2` (some centres undefined), the “activity change, negative = inhibition” value was -9.8%.

For `Cc1ccc(NC(=O)CC2C(=O)N(Cc3ccccc3)C(=S)N2NC(=O)c2cccc(F)c2)c(C)c1` (centres undefined), the Potency is 31.6 µM (active). On to `COc1ccc(NS(=O)(=O)c2cc(NC(=O)CC(=O)c3ccc([N+](=O)[O-])cc3)ccc2C)cc1`, for which the Potency was 15.8 µM (active). In the case of `Cc1ccc(N(CC(=O)Nc2cc(C)cc(C)c2)S(=O)(=O)c2cccc3nonc23)cc1`, the Potency is 15.8 µM (active). With `CC(=O)C1C(c2cccc(Oc3ccccc3)c2)NC(=O)NC1(O)C(F)(F)F` (centres undefined), the “activity change, negative = inhibition” value was 6.25%. The same measure, in the same setting: as for `Cn1cc(C(=O)NCc2ccccc2F)cn1`, the figure is -13.3%. Regarding `NS(=O)(=O)c1ccc(CNC(=O)c2cccc(S(=O)(=O)N3CCc4ccccc43)c2)cc1`, the Potency was 14.1 µM (active). For `O=C(COC(=O)c1ccccc1SCC(=O)NC1CCCCC1)NC1CCCCC1`, the “activity change, negative = inhibition” value was -20%.

As to `CCO/C=C1\C(=O)N(c2ccc(OCC)cc2)C(=O)c2ccccc21`, the “activity change, negative = inhibition” value is -26.1%.
